Assay results taken from ChEMBL document CHEMBL3988442, “University of Dundee, Small-Polar-MMV Screening Library” (2021).
The campaign covered roughly 48,000 compounds. About 13,000 (27%) showed an effect of 50% or more. The list shows a part of the results.

The molecules below were run on Wolbachia pipientis (assay: Anti-Wolbachia Cell-Based Screen). Conditions: 5 µM.
Type: functional
Design: scale not given: in the data most compounds retested in dose-response had high values

Compound | Percent Effect [%]
O=C1COc2ccc(S(=O)(=O)NC3CC3)c3c2N1CCC3 | -10.68
CC(=O)Nc1ncc(-c2ccc(C)cc2)[nH]1 | -15.96
CCCc1nc(CN(CC)C(=O)c2onc3ccccc23)no1 | 89.45
Cc1noc(C)c1CN(C)c1ncnc2onc(C)c12 | 10.95
CN1CC(C(=O)Nc2ccc(OCC(F)(F)C(F)F)nc2)CC1=O (stereo unspecified) | 108
COCC(=O)N1CCC(Nc2ccnc3ccc(Cl)cc23)CC1 | -6.533
O=C(c1ccncc1)N1CCc2ncnc(C3CCOC3)c2CC1 (stereo unspecified) | 1.428
O=C(N[C@@H]1CCNC[C@H]1O)c1ccccc1OC(F)(F)C(F)F | -13.38
CCC[C@@H]1CN(Cc2cnc(-c3cccs3)nc2)C[C@H]1C(=O)O | -4.575
COCCn1cc(C(=O)N2CCCC2c2cccc(C)c2)ccc1=O (stereo unspecified) | 1.918
O=C(NCCc1cccs1)[C@H]1CO[C@H]2CCN(C3CCC3)C[C@H]2C1.O=C(O)C(F)(F)F | 119.1
Cc1n[nH]c(C)c1CCN(C)c1ccc(-c2nc(C3CC3)no2)cn1 | 5.085
CC(=O)N1CCN(Cc2cccc3c2sc2ccccc23)CC(O)C1 (stereo unspecified) | -0.8612
CCCn1c(C)cc(C(=O)CN2C(=O)c3ccccc3CS2(=O)=O)c1C | -1.519
CNc1ccnc(N2C[C@@H](C)[C@](O)(C3CCC3)C2)n1 | -0.8884
CC(C)C(=O)N1CCCC(Cc2ccccn2)C1 (stereo unspecified) | 90.21
COc1ccc(-n2nc(C(C)C)nc2COC(C)C)cc1 | -17.3
Cc1cc(CN(C)C(=O)NCc2ccnc(N(C)C)c2)no1 | -11.21
CN(C)C(=O)COC[C@H]1CC[C@@H]2[C@@H](CCN2Cc2ccco2)O1.O=C(O)C(F)(F)F | 91.23
CN(C)C(=O)C1CN(Cc2cscn2)CCN(S(C)(=O)=O)C1 (stereo unspecified) | 29.17
CCOCCNS(=O)(=O)c1ccc2c3c1CCCN3C(=O)CO2 | 17.61
COC(=O)c1ccc(N2CCN(CCC(=O)NC(N)=O)C(C)C2)cc1 (stereo unspecified) | 4.115
CN(C1CCCC1)C(C)(C)C(=O)NCCS(C)(=O)=O | 3.461
CN(C)C(=O)NCc1ncn2c1CN(Cc1cccs1)CCC2.O=C(O)C(F)(F)F.O=C(O)C(F)(F)F | 0.9692

Compound | Percent Effect [%]
COC(=O)c1sccc1S(=O)(=O)NCCC(O)c1ccco1 (stereo unspecified) | -8.026
CCc1nccn1CCC(=O)N1CCOC(c2ccc(F)cc2)C1 (stereo unspecified) | 5.391
Cn1c(=O)c2cc(C(=O)NCCOCC(F)(F)F)ccc2n(C)c1=O | 109.9
CC1CCN(S(=O)(=O)NCCCn2cncn2)CC1 | 4.517
COCCOCC(=O)NC(C#N)c1c(F)cccc1Cl (stereo unspecified) | -1.788
CCc1nnc(C2Cc3ccccc3CN2Cc2cc(C)no2)o1 (stereo unspecified) | -1.172
CS(=O)(=O)N1CCCC1CS(=O)(=O)c1ccccc1 (stereo unspecified) | 121.3
Cc1ccccc1C(C)(C)CNC(=O)CCSc1nnnn1C | -6.777
O=C(CCc1cc(O)no1)N1CCCC(COc2ccc(F)cc2)C1 (stereo unspecified) | -11.68
COc1ccc(C(C)n2ccnc2-c2cc3n(n2)CCCNC3)cc1F (stereo unspecified) | 6.118
COc1ccccc1CCN(C)C(=O)NC(C)c1nncn1C (stereo unspecified) | 3.532
O=C(c1cc(C2CC2)nc2onc(-c3ccccc3)c12)N1CC(O)C1 | 1.744
Cc1cc(CN(C)C2CCCN(c3cccnn3)C2)no1 (stereo unspecified) | 110.4
Cc1cc(CN2CCC3(CC2)COC(COCC2CC2)C3)no1.O=C(O)C(F)(F)F (stereo unspecified) | 95.48
CCOc1nc2cnccc2n(CC(=O)NCCc2ccccc2)c1=O | 107.7
CSCC(C)(O)CNC(=O)c1cc(Cl)ccc1Cl (stereo unspecified) | 2.772
O=C(O)C(F)(F)F.O=C1[C@H]2CN(C3CCOCC3)C[C@H]2CN1Cc1cccc(F)c1 | -0.9945
O=C(CN(Cc1cccs1)c1ccc(F)cc1)NC1CCOCC1 | -0.05044
O=C(c1csc(-c2ncccn2)n1)N1CCN(C2CCCC2)CC1 | -8.107
CCN(CC(=O)NC)C(=O)c1sc(Cc2ccccc2)nc1C | -6.036
Cc1cc(NC(=O)NCC(c2ccccc2)N2CCOCC2)n(C)n1 (stereo unspecified) | 108.2
O=C(O)C(F)(F)F.O=C(O)C(F)(F)F.O=c1ccc2c(n1Cc1cccnc1)CCN(CC1CCOC1)CC2 (stereo unspecified) | -12.29
O=C(CN1CCc2cncnc2C1)NC(C1CC1)C1CC1 | 0.03163
O=C(c1ccc2c(c1)CCC2)N1CC[C@H](O)[C@]2(CCCO2)C1 | 143.9

Compound | Percent Effect [%]
COCC(=O)N(CCC(=O)OC)CC1CCCO1 (stereo unspecified) | -0.04842
CC[C@@]1(O)CCN(Cc2cc(C3CCCCC3)no2)C[C@H]1O | 5.851
CS(=O)(=O)N1CC(c2nc[nH]n2)c2cc(C(=O)NC3CC3)ccc21 (stereo unspecified) | -11.05
OCC1CCCN1c1cc(N2CCc3ccccc3C2)ncn1 (stereo unspecified) | -8.701
CC(C)c1cc(C(=O)NCCn2nc3ccccn3c2=O)n[nH]1 | 7.227
Cc1ccc(C(=O)O)cc1S(=O)(=O)N(C)c1cccc(C#N)c1 | 8.363
CN(C)CCNC(=O)C1Cc2nc(-c3ccccc3)sc2N1CC1CC1.O=C(O)C(F)(F)F (stereo unspecified) | 101.2
c1cc(CCN2CCC(c3n[nH]c(C4CC4)n3)CC2)ccn1 | 9.327
O=C(c1ccccc1F)N1CC(c2nc(C3CC3)no2)C1 | 5.464
CN(C)CCN1CCO[C@@H]2CCN(C(=O)c3cccn3C)CC[C@H]21 | 111.2
Cc1noc([C@H]2C[C@@H]3CCN(CC4CC4)C[C@H]3O2)n1.O=C(O)C(F)(F)F | 1.445
Cc1ccc2[nH]c(CO[C@H]3CN(C(=O)C4CC4)C[C@H]3F)nc2c1 | -10.96
Cn1c(-c2ccccc2Cl)nc2cc(C(=O)NCCOCCO)cnc21 | -3.34
O=C(NCCN1CCCCC1)c1nc2ccccc2c(=O)[nH]1 | 8.44
CC1Cc2ccccc2N1C(=O)Cn1nc(-c2cccs2)cc(N)c1=O (stereo unspecified) | 146.8
Cc1ccnc(CC(C)N(C)c2cc(CCN)nc(C)n2)c1 (stereo unspecified) | -16.25
NC(=O)c1cc(-c2cccc(C(=O)O)c2)cs1 | 7.533
Cc1cc(C)n(CC2CCCCN2CC(=O)Nc2ccncc2)n1 (stereo unspecified) | 9.261
CC(C)NC(=O)N1CCCC2(CC(C(=O)Nc3ccccc3)=NO2)C1 (stereo unspecified) | 111.3
Cc1cc(N2CCCC(c3n[nH]c4ncccc34)C2)ncn1 (stereo unspecified) | 73.09
CC(C)c1nccn1-c1cccc(C2CCN(C)CC2)n1 | 4.105
COC(=O)c1cccc(CNC(=O)c2cc(C(C)C)n(C)n2)c1 | -2.718
Fc1cccc(OC2CCN(CCn3cc4ccccc4n3)CC2)c1 | 89.5
